# Screening data (PubChem BioAssay)
# The list is not random: actives were taken first. Their share in the collection is about 4%.
# Peg3 promoter = Peg3 promoter-driven luciferase inhibitors, primary screen, cell-based, HeLa, luciferase luminescence | HeLa PEG-Prom luciferase reporter, overnight | inhibition, % at 20 µM | 360,000 compounds, 1.7% hits;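 active means inhibition of at least 50% at 20 µM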
# CF NFkB block = inhibitors of PAF-induced NF-kB signaling, primary screen, cell-based, GFP fluorescence, uHTS | 360,000 compounds, 0.86% hits | KKLEB NF-kB-GFP reporter, GFP fluorescence overnight | inhibition, % at 5 µM;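 active means at least 50% inhibition at 5 µM, scaled per plate between neutral and stimulator controls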;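 further: PAF is a Pseudomonas aeruginosa culture filtrate used as stimulus; plate controls were PAF-stimulated DMSO wells for no effect and unstimulated DMSO wells for full effect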
# TWEAK Fn14 block = inhibitors of TWEAK-Fn14 signaling, primary screen, luciferase reporter cells, uHTS; 360,000 compounds, 2% hits; TWEAK-stimulated Fn14 reporter cells, luciferase luminescence, 8 h; inhibition, % at 10 µM; in the data active means inhibition above about 50%
# HIF-2a block = HIF-2a reporter inhibitors, primary screen, luminescence, 786-0 RCC cells | 786-0 RCC cells HIF-2a reporter, luciferase luminescence, overnight | 360,000 compounds, 0.72% hits | AID 624352, 2012 | inhibition, % at 18.8 µM;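 active means inhibition of the luminescence signal of 40% or more relative to plate controls, in a single-dose primary screen at 18.75 µM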
# TROY signal inh = inhibitors of TROY-driven NF-kB signaling, primary screen, Q293 LMP1-TROYcd cells, NF-kB luciferase, uHTS | 360,000 compounds, 0.98% hits | AID 1347056, 2019 | Q293 LMP1-TROYcd NF-kB luciferase reporter, 4 h | inhibition, % at 10 µM;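 active means compounds whose plate-normalised and pattern-corrected inhibition of the luciferase reporter signal at the single screening dose is 50% or more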
# KKLEB tox = cytotoxicity in KKLEB CF airway cells, primary screen, cytotoxicity control for CF NF-kB inhibitor project, cell-based, uHTS, fluorescence assay plates. KKLEB CF airway cells viability, ATPlite luminescence, overnight; stronger effect = lower value; cells stimulated with P. aeruginosa culture filtrate. activity change (cytotoxicity), % at 5 µM. 360,000 compounds, 0.36% hits;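 active means corrected activity change at or below -50% at 5 µM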
# * marks the source's active call; other numbers are inactive results; . = not tested or not shown.
SMILES,Peg3 promoter,CF NFkB block,TWEAK Fn14 block,HIF-2a block,TROY signal inh,KKLEB tox
CCOC(=O)C1CCCN(C(=O)c2ccc3nc(-c4cccc(OC)c4)oc3c2)C1 (configuration not stated),-25,13,46,-145,68*,-16
Cc1ccc(C)c(NC(=O)C(Sc2nc3ccccc3c(=O)n2CC(C)C)c2ccccc2)c1 (configuration not stated),57*,105*,29,-6,3,-93*
COc1ccc(/C=C2\SC(=S)N(CCC(=O)NCCCn3ccnc3)C2=O)cc1,-35,1,0,40*,-14,0
O=C(NCc1nc2ccccc2[nH]1)C1=C[C@@H](c2ccc(Br)cc2)C[C@@H](OCc2ccc(CO)cc2)O1,23,-10,22,19,11,5
CC(=O)Oc1ccc(C(=O)Nc2ccccc2NC(=O)c2ccc(OC(C)=O)cc2)cc1,9,-17,29,17,28,-3
COCCSc1ccccc1C(=O)N1CCN(Cc2ccc3c(c2)OCO3)CC1,11,-8,-15,6,2,-12
COC(=O)c1cccc(NC(=O)c2onc3c2CCCC3)c1,-342,-6,5,-101,-77,15
COc1cc(S(=O)(=O)N2CCCCC2)c(OC)cc1Br,17,8,1,12,0,-8
CC(C)NC(=O)C1(C)CN(S(C)(=O)=O)CC(=O)N1Cc1cccc(C(F)(F)F)c1 (configuration not stated),.,.,.,3,.,.
COc1ccc(N(C(=O)c2ccco2)S(=O)(=O)c2cc(Cl)c(Cl)cc2Cl)cc1,17,13,25,3,54*,7
Cc1ccc(Nc2nc(NCCO)c3ccccc3n2)cc1C,54*,27,-1,-94,6,-18
O=c1cc(-c2ccccc2)[nH]n1-c1ccc([N+](=O)[O-])cc1,-72,59*,1,-156,35,-55*
Cc1ccccc1NC1=CC(=O)CC(C)(C)C1,13,5,4,12,15,5
O=C(c1cccs1)c1ccccc1Cc1cccs1,0,-12,92*,-27,-24,22
COc1ccc(-c2c(C(F)(F)F)[nH]n3c(=O)cc(-c4ccccc4)nc23)cc1,39,25,-17,17,51*,-24
O=C1C=CC(=O)c2c(O)c(N3CCN(CCOCCO)CC3)c(Br)c(O)c21,53*,6,-6,87*,16,2
CCCOc1nnnn1-c1ccccc1,12,13,-2,9,14,-6
CC(=O)O[C@]1(C(C)=O)CC[C@H]2[C@@H]3C=C(C)C4=CC(=O)CC[C@@H]4[C@H]3CC[C@@]21C,14,6,-11,11,-2,-10
CCCCN(C)CCNC(=S)Nc1ccc2nc(N3CCN(CC)CC3)cc(C)c2c1,63*,-13,-17,16,-6,-8
N#C/C(=C(/O)COc1ccc(Cl)cc1)c1nc2ccccc2s1,-8,50*,42,-64,34,-34
CCOc1cccc(/C=N/NC(=O)c2ccc3c(c2)OCCO3)c1O,-22,-25,-21,-85,-26,9
CCc1ccc2oc(-c3ccc(OC)cc3)cc(=Nc3c(C)n(C)n(-c4ccccc4)c3=O)c2c1,-177,-34,75*,-229,55*,-6
Cc1ccc(NC(=O)C(=O)NCc2ccc(/C=C(/C#N)C(=O)NCc3cccnc3)o2)cc1,12,-17,7,-3,6,-4
Cc1cc(C(=O)NN=Cc2c(C)[nH]c3ccccc23)c(C)o1,-26,8,22,-22,-13,0
Clc1ccc(OCCCNCc2ccccc2)c2ccccc12,93*,43,-38,-5,-56,-53*
SMILES,Peg3 promoter,CF NFkB block,TWEAK Fn14 block,HIF-2a block,TROY signal inh,KKLEB tox
CCOc1ccccc1NCc1nnc(-c2ccccc2)o1,-17,5,-1,-50,-4,-5
CC(C)(C)n1nc2c(c1NC(=O)c1cc3ccccc3o1)CS(=O)(=O)C2,15,13,33,21,-9,-7
CCn1c(SCC(=O)c2ccc3c(c2)OCCO3)nnc1C(C)C,-66,9,-1,-80,-17,0
Cc1cc(Cl)cc2c1NC(=O)[C@]21[C@@H]2C(=O)N(Cc3ccccc3)C(=O)[C@@H]2[C@@H]2CCCN21,26,-3,10,15,-6,19
O=C(Nc1ccc(NC(=O)c2ccc3c(c2)OCCO3)cc1)c1ccccc1,100*,5,-41,-33,16,-4
COc1ccc(C(CCNC(C)c2ccccc2)c2ccc(F)cc2)cc1 (configuration not stated),107*,-6,-8,-17,-15,0
CC(=O)c1c(C)[nH]c(C(=O)Nc2cccc(S(=O)(=O)N3CCCC3)c2)c1C,-28,-74,-14,-68,-11,-8
O=C(Nc1cc([N+](=O)[O-])ccc1Cl)C(Sc1ccccc1)c1ccccc1 (configuration not stated),28,5,-9,21,-6,-1
COc1cccc(-n2c(SCC(=O)N3CCOCC3)nc3c([nH]c4ccccc43)c2=O)c1,19,34,-18,-10,-6,-55*
Cc1ccc(C(=O)NC2CCCCCCC2)c(Cl)c1,-41,-10,75*,-30,40,-4
O=C(Nc1ccccn1)c1sc2cccc(F)c2c1Cl,-142,-13,63*,-129,13,-48
Fc1ccc(CNC(=S)NCc2ccccc2)cc1,15,-40,13,-15,-41,13
CCOC(=O)c1c(C)nc2c(C)cccn12,18,0,84*,9,.,1
O=C(Nc1ccn(C2CCC(CO)O2)c(=O)n1)c1ccccc1 (configuration not stated),-15,-21,5,-23,-1,17
CCC(C)NCCCCOc1ccc(Br)cc1 (configuration not stated),-1,7,-1,17,-2,-4
COc1ccc(C(=O)Sc2ccc(Cl)cc2)cc1OC,14,25,57*,-31,5,-13
O=C(/C=C/c1cccc(C(F)(F)F)c1)Nc1cccc(C(F)(F)F)c1,17,42,61*,-62,51*,2
NC(c1csc(Nc2cc(NCc3ccco3)ncn2)n1)c1ccccc1Cl (configuration not stated),13,39,21,28,11,-24
O=C(O)CSc1nnc(NC(=O)c2ccc3c(c2)OCO3)s1,39,8,28,41*,11,-19
